Test results from PubChem BioAssay.
Calls of active or inactive are those of the source. Unless noted, how the calls were made is not given here.

Key:
[1] = A549 cell viability effects, profiling panel, calcein-AM fluorescence, 48 h, basal (AID 1162); conditions: higher = more signal; further: test concentration not given here
[2] = adipocyte viability effects, profiling panel, cell-based, 3T3-L1 adipocytes, calcein-AM fluorescence, 48 h, basal (AID 1163); conditions: 3T3-L1 adipocytes viability, higher = more signal; further: test concentration not given here
[3] = HepG2 cell viability effects, profiling panel, calcein-AM fluorescence, 48 h, basal (AID 1164); conditions: higher = more signal; further: test concentration not given here
[4] = MM1S cell viability effects, profiling panel, calcein-AM fluorescence, 48 h, basal (AID 1165); conditions: higher = more signal;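 further: viability of MM1S multiple myeloma cells under basal unstimulated conditions; test concentration not given here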
[5] = basal RPMI8226 viability, no added stimulus, profiling panel, cell-based, calcein-AM fluorescence, 48 h, PK04 Diversity Set (AID 1166); conditions: RPMI8226 myeloma viability, higher = more signal;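 further: cells grown under basal conditions without added stimulus; test concentration not given here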
[6] = basal HepG2 mitochondrial membrane potential changes, profiling panel, cell-based, JC-1 fluorescence, 24 h, 100 nL compound (AID 1167); conditions: higher = more signal; further: test concentration not given here
[7] = basal 3T3-L1 adipocyte mitochondrial potential changes, profiling panel, cell-based, JC-1 fluorescence, 3T3-L1 adipocytes, 24 h, 100 nL compound (AID 1168); conditions: JC-1 mitochondrial fluorescence, higher = more signal, called active from +8 up or from −8 down; further: test concentration not given here
[8] = basal RPMI8226 mitochondrial membrane potential changes, profiling panel, cell-based, JC-1 fluorescence, 24 h, 100 nL compound (AID 1169); conditions: RPMI8226 myeloma, JC-1 mitochondrial potential fluorescence, higher = more signal; further: test concentration not given here
[9] = basal MM1S mitochondrial membrane potential changes, profiling panel, cell-based, JC-1 fluorescence, 24 h, 100 nL compound (AID 1170); conditions: higher = more signal; further: test concentration not given here
[10] = A549 lung cancer cell viability effects, profiling panel, resazurin fluorescence, 24 h, PK04 Diversity Set (AID 1171); conditions: higher = more signal, called active from +8 up or from −8 down; further: test concentration not given here
[11] = HepG2 liver cancer cell viability effects, profiling panel, resazurin fluorescence, 24 h, PK04 Diversity Set (AID 1172); conditions: higher = more signal; further: test concentration not given here
[12] = basal S. cerevisiae growth modulation, no modifier, primary screen, OD600, strain BY4716, 24 h, basal condition (AID 1173); conditions: OD600, 24 h, higher = more signal, called active from +8 up or from −8 down
[13] = MM1S myeloma cell viability, profiling panel, resazurin fluorescence, basal, 24 h, PK04 Diversity Set (AID 1174); conditions: higher = more signal, called active from +8 up or from −8 down;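 further: MM1S multiple myeloma cell line; test concentration not given here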
[14] = target: Dihydroorotate dehydrogenase (quinone), mitochondrial (Plasmodium falciparum (isolate 3D7)) (UniProt Q08210); assay: PfDHODH enzyme inhibitors, primary screen, biochemical, C-terminal His tag, absorbance 600 nm (AID 1175); conditions: DCIP absorbance 600 nm, higher = more signal, called active from +8 up or from −8 down;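 further: recombinant parasite enzyme with a five histidine tag at its C terminus; test concentration not given here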
Chain of Dihydroorotate dehydrogenase (quinone), mitochondrial (Plasmodium falciparum (isolate 3D7)) (Q08210 whole entry, looked up): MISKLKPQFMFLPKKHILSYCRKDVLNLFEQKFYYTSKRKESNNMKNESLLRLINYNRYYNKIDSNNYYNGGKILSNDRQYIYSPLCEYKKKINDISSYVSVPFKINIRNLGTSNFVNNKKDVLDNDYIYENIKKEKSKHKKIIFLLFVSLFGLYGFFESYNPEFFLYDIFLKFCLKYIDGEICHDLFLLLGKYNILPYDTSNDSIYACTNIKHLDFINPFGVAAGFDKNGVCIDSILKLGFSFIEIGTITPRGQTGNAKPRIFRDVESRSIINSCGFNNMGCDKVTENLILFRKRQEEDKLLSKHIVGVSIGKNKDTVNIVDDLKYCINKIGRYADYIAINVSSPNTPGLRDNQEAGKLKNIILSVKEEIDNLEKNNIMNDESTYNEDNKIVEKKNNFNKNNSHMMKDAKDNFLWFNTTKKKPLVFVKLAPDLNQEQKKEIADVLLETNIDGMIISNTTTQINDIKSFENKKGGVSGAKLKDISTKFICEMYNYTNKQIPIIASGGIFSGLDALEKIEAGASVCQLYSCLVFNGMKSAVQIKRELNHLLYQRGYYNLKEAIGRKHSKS

[15] = P. aeruginosa biofilm formation inhibitors, primary screen, strain PAO1, LB-PBS medium, absorbance 600 nm (AID 1176); further: test concentration not given here; conditions: P. aeruginosa PAO1 growth/biofilm, A600, 12 h; higher = more signal
[16] = S. cerevisiae RM11-1a growth modifiers, primary screen, strain RM11-1a, OD600, basal, 24 h (AID 1177); conditions: OD600, 24 h, higher = more signal, called active from +8 up or from −8 down;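 further: cultures grown under basal conditions with no added stressor; test concentration not given here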
[17] = E. coli acrAB mutant growth effects, primary screen, E. coli filamentation inducers, strain DRC39, OD650, 24 h (AID 1178); conditions: higher = more signal, called active from +8 up or from −8 down;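 further: growth measured as culture turbidity by optical density at 650 nm; test concentration not given here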
[18] = E. coli acrAB mutant growth effects, primary screen, E. coli filamentation inducers, strain DRC39, OD650, 48 h (AID 1179);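 further: screen aims at cell division blockers that make cells filament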; conditions: E. coli DRC39 delta-acrAB growth, higher = more signal, called active from +8 up or from −8 down
[19] = RPMI8226 myeloma cell viability, profiling panel, resazurin fluorescence, basal, 24 h, PK04 Diversity Set (AID 1180); conditions: higher = more signal;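 further: RPMI8826 multiple myeloma cell line at 5000 cells per well; test concentration not given here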
[20] = target: E3 ubiquitin-protein ligase XIAP (Homo sapiens) (UniProt P98170); assay: XIAP binders, primary screen, biophysical, small-molecule microarray, fluorescence 635 nm (AID 1181); conditions: small-molecule microarray binding, higher = more signal;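 further: score merges 667 nm emission and signal to noise over triplicate slides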
Chain of E3 ubiquitin-protein ligase XIAP (Homo sapiens) (P98170 whole entry, looked up): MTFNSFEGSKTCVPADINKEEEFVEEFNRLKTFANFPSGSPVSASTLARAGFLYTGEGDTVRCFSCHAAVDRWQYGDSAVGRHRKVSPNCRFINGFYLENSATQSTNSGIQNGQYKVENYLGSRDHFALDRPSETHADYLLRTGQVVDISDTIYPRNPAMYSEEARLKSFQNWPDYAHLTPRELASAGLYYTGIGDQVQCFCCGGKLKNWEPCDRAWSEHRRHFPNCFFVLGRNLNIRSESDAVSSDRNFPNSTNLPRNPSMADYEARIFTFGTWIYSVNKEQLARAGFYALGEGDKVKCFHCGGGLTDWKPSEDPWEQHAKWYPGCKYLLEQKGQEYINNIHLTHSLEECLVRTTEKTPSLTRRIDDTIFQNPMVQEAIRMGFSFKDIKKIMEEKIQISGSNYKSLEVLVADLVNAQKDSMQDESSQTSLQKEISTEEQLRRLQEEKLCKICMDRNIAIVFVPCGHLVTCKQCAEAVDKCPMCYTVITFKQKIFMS

Structure (SMILES) | z-score [1] | z-score [2] | z-score [3] | z-score [4] | z-score [5] | z-score [6] | z-score [7] | z-score [8] | z-score [9] | z-score [10] | z-score [11] | z-score [12] | z-score [13] | composite z-score [14] | z-score [15] | z-score [16] | z-score [17] | z-score [18] | z-score [19] | composite z-score [20]
CCN(CC)c1ccc(N2CC=CC34O[C@@H]5C=CCOC(=O)[C@@H]5[C@H]3C(=O)N(CCCCCCO)[C@@H]4C2=O)cc1 (stereo not given in full) | -0.705 | 0.839 | -0.0976 | 1.4 | 0.922 | 0.554 | 1.21 (inactive) | 0.267 | -0.72 | 1.37 (inactive) | 1.35 | -0.532 (inactive) | 1.27 (inactive) | 0.466 (inactive) | -0.152 (inactive) | -0.5 (inactive) | 0.918 (inactive) | 0.701 (inactive) | 1.45 | 0.212
CN(C)CCCCCCNC(=O)[C@@H]1C[C@@H]2C(=O)N3CCC[C@H]3C(=O)N2[C@@H]1c1ccc(O)cc1 | 1.26 | 1.09 | 0.773 | 0.581 | -0.586 | 1.06 | 0.342 (inactive) | -0.689 | -0.78 | -0.908 (inactive) | -0.627 | -0.732 (inactive) | -0.235 (inactive) | -1.7 (inactive) | 1.82 (inactive) | -2.55 (inactive) | 0.966 (inactive) | 1.64 (inactive) | -0.198 | 0.117
COC(=O)c1c(CC[C@@H](CO)NC(=O)N[C@@H](Cc2ccccc2)Cn2cc(-c3ccccn3)nn2)oc(C(=O)N2CCOCC2)c1C(=O)OC | 0.122 | 0.17 | -1.31 | 0.527 | 0.642 | -0.105 | 0.0526 (inactive) | -0.652 | -0.0834 | 0.765 (inactive) | 0.482 | -0.239 (inactive) | 0.475 (inactive) | 0.138 (inactive) | -0.476 (inactive) | 1.3 (inactive) | 0.506 (inactive) | 0.327 (inactive) | 0.277 | 0.23
CCCCCCCCCCC(O)C1C=CC2C(=O)NC(=O)C2N1Nc1ccc(Cl)cc1Cl (stereo not given) | -4.55 | 0.061 | -3.5 | -3.8 | -4.21 | -3.53 | -0.354 (inactive) | -0.931 | -1.08 | -1.52 (inactive) | -2.55 | -1.08 (inactive) | -1.76 (inactive) | 0.762 (inactive) | 0.201 (inactive) | 1.69 (inactive) | -0.801 (inactive) | -1.27 (inactive) | -1.51 | -0.102
O=C1OCC=C[C@H]2OC34C=CCN(CCN5CCOCC5)C(=O)[C@H]3N(CCO)C(=O)[C@@H]4[C@@H]12 (stereo not given in full) | -0.157 | 0.196 | 0.804 | -0.635 | -0.253 | -0.464 | 0.00617 (inactive) | -0.299 | 0.292 | -0.124 (inactive) | 0.226 | -0.0819 (inactive) | -0.176 (inactive) | -0.424 (inactive) | -0.608 (inactive) | -0.31 (inactive) | -0.533 (inactive) | -0.385 (inactive) | -0.386 | -0.28
